Drawing on PubChem BioAssay, this text covers z-score and composite z-score for seven molecules.

A short description of assay [1]: HepG2 liver cancer cell viability effects, profiling panel, resazurin fluorescence, 24 h, PK04 Diversity Set (AID 1172). As to conditions: higher = more signal.
Assay [2] in a line: basal S. cerevisiae growth modulation, no modifier, primary screen, OD600, strain BY4716, 24 h, basal condition (AID 1173). Conditions: OD600, 24 h, higher = more signal, called active from +8 up or from −8 down.
Assay [3] can be described thus: MM1S myeloma cell viability, profiling panel, resazurin fluorescence, basal, 24 h, PK04 Diversity Set (AID 1174).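 Further: MM1S multiple myeloma cell line.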 Conditions: higher = more signal, called active from +8 up or from −8 down.
Assay [4] concerns the target Dihydroorotate dehydrogenase (quinone), mitochondrial (Plasmodium falciparum (isolate 3D7)) (UniProt Q08210). Nature of the assay: PfDHODH enzyme inhibitors, primary screen, biochemical, C-terminal His tag, absorbance 600 nm (AID 1175).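 Further: recombinant parasite enzyme with a five histidine tag at its C terminus.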 Conditions: DCIP absorbance 600 nm, higher = more signal, called active from +8 up or from −8 down.
The nature of assay [5]: P. aeruginosa biofilm formation inhibitors, primary screen, strain PAO1, LB-PBS medium, absorbance 600 nm (AID 1176). As to conditions: P. aeruginosa PAO1 growth/biofilm, A600, 12 h; higher = more signal.
Assay [6] can be described thus: S. cerevisiae RM11-1a growth modifiers, primary screen, strain RM11-1a, OD600, basal, 24 h (AID 1177).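 Further: cultures grown under basal conditions with no added stressor.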 As to conditions: OD600, 24 h, higher = more signal, called active from +8 up or from −8 down.
The nature of assay [7]: E. coli acrAB mutant growth effects, primary screen, E. coli filamentation inducers, strain DRC39, OD650, 24 h (AID 1178).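 Further: growth measured as culture turbidity by optical density at 650 nm.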 As to conditions: higher = more signal, called active from +8 up or from −8 down.
A short description of assay [8]: E. coli acrAB mutant growth effects, primary screen, E. coli filamentation inducers, strain DRC39, OD650, 48 h (AID 1179).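 Further: screen aims at cell division blockers that make cells filament.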 As to conditions: E. coli DRC39 delta-acrAB growth, higher = more signal, called active from +8 up or from −8 down.
The nature of assay [9]: RPMI8226 myeloma cell viability, profiling panel, resazurin fluorescence, basal, 24 h, PK04 Diversity Set (AID 1180).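 Further: RPMI8826 multiple myeloma cell line at 5000 cells per well.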 Conditions: higher = more signal.
Assay [10] has as its target E3 ubiquitin-protein ligase XIAP (Homo sapiens) (UniProt P98170). Nature of the assay: XIAP binders, primary screen, biophysical, small-molecule microarray, fluorescence 635 nm (AID 1181).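 Further: score merges 667 nm emission and signal to noise over triplicate slides.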 Conditions: small-molecule microarray binding, higher = more signal.
Assay [11] deals with XIP peptide (Xip251-270) binding. As to the kind of experiment: small-molecule binders of XIP peptide, primary screen, biochemical, small-molecule microarray, fluorescence 635/667 nm, 0.1 µg/mL protein (AID 1182). As to conditions: fluorescent protein binding, 635 nm, higher = more signal, called active from +8 up or from −8 down.
The test system of assay [12] is XIP peptide (Xip251-270). Nature of the assay: small-molecule binders of XIP peptide, primary screen, biochemical, small-molecule microarray, fluorescence 635/667 nm, 0.5 µg/mL protein (AID 1183). Conditions: small-molecule microarray binding, fluorescence 635 nm; higher = more signal.
Assay [13] is described as follows: Plasmodium falciparum growth inhibition, primary screen, strain 3D7, DAPI fluorescence, 100 nL (AID 1184).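 Further: parasites grown inside human red blood cells in medium with human serum.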 Conditions: P. falciparum 3D7 growth, 3 d, higher = more signal.
Assay [14] concerns the target Homeobox protein Hox-A13 (Mus musculus) (UniProt Q62424). Nature of the assay: inhibitors of HoxA13-DNA binding, primary screen, biochemical, fluorescence polarization, labeled oligonucleotide (AID 1185). Conditions: 15 min, higher = more signal, called active from +8 up or from −8 down. (Fluorescence polarisation rises when a labelled molecule tumbles more slowly, as on binding a larger partner.)

Assay [15] is described as follows: inhibitors of hydroxyurea-induced Chk1 phosphorylation, primary screen, imaging, HeLa, phospho-Chk1 antibody, percent positive cells (AID 1186). Conditions: hydroxyurea-induced phospho-Chk1 immunofluorescence imaging, higher = more signal.
A short description of assay [16]: inhibitors of hydroxyurea-induced Chk1 phosphorylation, primary screen, imaging, HeLa, phospho-Chk1 nuclear intensity (AID 1187). Conditions: hydroxyurea-induced phospho-Chk1 immunofluorescence imaging, higher = more signal.

Calls of active or inactive are those of the source. Unless noted, how the calls were made is not given here.

E3 ubiquitin-protein ligase XIAP (Homo sapiens), sequence (P98170 whole entry, looked up): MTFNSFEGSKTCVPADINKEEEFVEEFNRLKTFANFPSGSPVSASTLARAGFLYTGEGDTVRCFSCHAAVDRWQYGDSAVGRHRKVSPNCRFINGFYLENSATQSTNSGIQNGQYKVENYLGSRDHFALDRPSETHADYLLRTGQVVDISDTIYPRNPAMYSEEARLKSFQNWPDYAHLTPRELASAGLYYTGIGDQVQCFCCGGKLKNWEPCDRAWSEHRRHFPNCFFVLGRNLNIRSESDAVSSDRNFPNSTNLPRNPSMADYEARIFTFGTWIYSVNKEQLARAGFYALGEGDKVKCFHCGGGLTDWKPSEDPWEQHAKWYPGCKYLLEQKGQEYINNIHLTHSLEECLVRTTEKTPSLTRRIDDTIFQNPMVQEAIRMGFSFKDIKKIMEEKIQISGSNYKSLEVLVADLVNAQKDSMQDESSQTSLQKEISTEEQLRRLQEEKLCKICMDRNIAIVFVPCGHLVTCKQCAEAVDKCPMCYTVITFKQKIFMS
Dihydroorotate dehydrogenase (quinone), mitochondrial (Plasmodium falciparum (isolate 3D7)), sequence (Q08210 whole entry, looked up): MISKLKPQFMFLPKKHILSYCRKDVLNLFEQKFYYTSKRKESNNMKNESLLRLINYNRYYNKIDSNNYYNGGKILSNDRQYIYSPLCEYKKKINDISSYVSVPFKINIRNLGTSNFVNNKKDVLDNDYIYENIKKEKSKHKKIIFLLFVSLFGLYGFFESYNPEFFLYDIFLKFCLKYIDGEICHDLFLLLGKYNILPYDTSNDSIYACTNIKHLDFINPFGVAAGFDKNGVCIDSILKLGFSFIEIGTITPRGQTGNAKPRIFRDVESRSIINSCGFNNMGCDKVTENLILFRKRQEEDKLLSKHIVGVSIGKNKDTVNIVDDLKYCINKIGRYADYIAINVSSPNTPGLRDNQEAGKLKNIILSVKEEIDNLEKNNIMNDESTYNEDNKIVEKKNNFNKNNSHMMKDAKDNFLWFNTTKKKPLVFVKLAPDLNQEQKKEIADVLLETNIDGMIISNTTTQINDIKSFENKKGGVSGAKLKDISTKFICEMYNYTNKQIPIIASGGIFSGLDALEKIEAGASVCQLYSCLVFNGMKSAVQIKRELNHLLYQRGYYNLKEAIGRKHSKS
Homeobox protein Hox-A13 (Mus musculus), sequence (Q62424 whole entry, looked up): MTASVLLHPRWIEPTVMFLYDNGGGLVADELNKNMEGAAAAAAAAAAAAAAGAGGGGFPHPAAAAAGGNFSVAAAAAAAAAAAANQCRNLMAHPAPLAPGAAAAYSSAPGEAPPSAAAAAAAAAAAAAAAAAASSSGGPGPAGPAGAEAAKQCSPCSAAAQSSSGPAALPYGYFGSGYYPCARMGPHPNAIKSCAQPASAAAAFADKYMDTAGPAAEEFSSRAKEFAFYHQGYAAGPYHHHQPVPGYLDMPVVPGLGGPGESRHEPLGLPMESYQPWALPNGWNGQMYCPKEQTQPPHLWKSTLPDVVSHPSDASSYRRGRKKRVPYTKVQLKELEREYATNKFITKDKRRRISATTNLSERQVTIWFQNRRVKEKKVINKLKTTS

`Cc1ccc(S[C@]2(C(=O)NC3CC3)CC(=O)N(Cc3cc(C(F)(F)F)cc(C(F)(F)F)c3)[C@@H]2c2ccc(CO)cc2I)cc1`: the z-score in assay [1] is 0.411; in [2] it was -5.11 (inactive); in [3], -2.78 (inactive); in assay [5], 0.944 (inactive); in assay [6], -1.6 (inactive); in assay [7], 0.0621 (inactive). In addition, the z-score in assay [8] was 0.108 (inactive); in [9] it was -2.23; in assay [13] it was 0.496; in assay [14], -2.13 (inactive); in assay [15], 0.505 (inactive); in assay [16] it was 0.924 (inactive). Also, the composite z-score in assay [4] is -3.55 (inactive); in assay [10], 0.723; in [11], 0.102 (inactive); in assay [12], 0.679.
Turning to `COC(=O)[C@@]1(Cc2ccc(F)cc2)[C@H]2c3cc(C(=O)N(C)C)n(CCN4CCOCC4)c3C[C@H]2CN1C(=O)c1ccccc1`, the z-score in assay [1] was 0.255; in assay [2], 1.22 (inactive); in assay [3], -0.663 (inactive); in [5], 0.0818 (inactive); in [6], 0.7 (inactive); in assay [7], 0.187 (inactive). In addition, the z-score in [8] was -0.957 (inactive); in assay [9], 0.874; in [13], -1.45; in assay [14], -6.83 (inactive); in assay [15], -0.366 (inactive); in assay [16] it was -0.245 (inactive). For the same molecule, the composite z-score in assay [4] was -0.521 (inactive); in [10], 0.138; in [11] it was 0.673 (inactive); in assay [12], 0.811.
Take `O=C(NCCO)C1=C[C@H](Oc2ccccc2I)[C@@H](O)[C@H](NCc2ccc(F)cc2)C1`: the z-score in [1] is -1.47; in assay [2] it was -2.04 (inactive); in [3] it was -0.206 (inactive); in assay [5], 0.367 (inactive); in [6] it was 0.423 (inactive); in [7], -0.802 (inactive). Further, the z-score is -1.44 (inactive) in [8]; -0.264 in assay [9]; -1.61 in assay [13]; -6.81 (inactive) in assay [14]; 0.079 (inactive) in assay [15]; -0.34 (inactive) in [16]. The composite z-score in assay [4] was -0.287 (inactive); in assay [10], 0.181; in assay [11], 0.234 (inactive); in [12] it was -0.875.
Regarding `O=C1C2C=CC(C(O)c3ccc([N+](=O)[O-])cc3)N(Nc3ccccc3)C2C(=O)N1c1ccccc1` (configuration not stated), the z-score in assay [1] was -0.849; in assay [2] it was -2.61 (inactive); in [3], -0.952 (inactive); in assay [5], 0.791 (inactive); in [6] it was -0.453 (inactive); in assay [7], -0.46 (inactive). Also, the z-score in assay [8] is -0.253 (inactive); in assay [9], -1.81; in [13] it was 0.45; in assay [14], -4.48 (inactive); in [15], 0.226 (inactive); in [16], -0.168 (inactive). In addition, the composite z-score in assay [4] was -1.03 (inactive); in [10] it was -0.0085; in assay [11], 0.392 (inactive); in [12] it was 0.467.
`C=CCNC(=O)[C@H]1[C@@H]2C(=O)O[C@@H](c3ccccc3)[C@@H](c3ccccc3)N2[C@@H](c2ccc(O)cc2)[C@]12C(=O)Nc1ccc(C#CC3=CCCCC3)cc12`: the z-score in assay [1] was -0.118; in assay [2], -0.147 (inactive); in assay [3] it was -2.44 (inactive); in assay [5], 1.41 (inactive); in [6], 1.87 (inactive); in [7], 0.322 (inactive). The z-score in [8] is 0.628 (inactive); in assay [9] it was -5.43; in assay [13], -0.51; in [14] it was 0.771 (inactive); in assay [15], -0.354 (inactive); in assay [16], -0.217 (inactive). Moreover, the composite z-score in assay [4] is 0.018 (inactive); in assay [10], -0.124; in assay [11], 0.542 (inactive); in assay [12], 0.785.
With `COC(=O)[C@H](Cc1ccc(O)cc1)N1CC2=CCCC=C[C@@H]2[C@H]1[C@H](O)Cc1ccccc1`, the z-score in [1] was 0.969; in assay [2], -2.95 (inactive); in [3], 0.658 (inactive); in [5], 0.106 (inactive); in [6] it was -0.889 (inactive); in assay [7] it was 1.34 (inactive). Also, the z-score in assay [8] is 1.34 (inactive); in assay [9], 0.601; in assay [13], -1.63; in [14], -8.16 (active); in assay [15], -1.09 (inactive); in assay [16], -1.18 (inactive). The composite z-score is -0.574 (inactive) in [4], -0.219 in assay [10], -0.0324 (inactive) in assay [11] and 0.419 in [12].
Take `CCCC[C@@H]1C[C@H]1[C@@H](NC(=O)Cc1ccccc1)c1ccc(Cl)cc1`: the z-score in assay [1] is 1.95; in assay [2], 0.0658 (inactive); in assay [3] it was 0.625 (inactive); in [5], 0.33 (inactive); in assay [6], 0.335 (inactive); in assay [7], -0.704 (inactive). Also, the z-score was -0.162 (inactive) in assay [8]; -4.68 in assay [9]; -0.0042 in assay [13]; -2.08 (inactive) in assay [14]; -0.114 (inactive) in assay [15]; -0.588 (inactive) in assay [16]. Besides, the composite z-score in [4] is -1.36 (inactive); in [10], -0.0103; in assay [11] it was 0.155 (inactive); in [12] it was 0.503.
